Data on 97 compounds can be found in PubChem BioAssay AID1259372 (The Scripps Research Institute Molecular Screening Center, 2018).

Structures are written as SMILES. Among all 4,700 compounds or so, about 760 (16%) were called active. The list is a sample of the results. A number with no mark means an inactive call.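 The calls were made as follows: active = inhibition above a cutoff derived from the DMSO control wells (cut at about 28% in these data); inactive = the rest.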

For this assay, the target named is Microphthalmia-associated transcription factor (Homo sapiens) (UniProt O75030). The assay is described as follows: blockers of human MITF dimerization – biochemical, AlphaScreen, triplicate, confirmation (AID 1259372). Conditions: AlphaScreen MITF homodimerization, biotin/His-MITF beads; at 2.6 µM; stronger effect = higher value. (Bead proximity is the source of the signal in Alpha formats.)
Microphthalmia-associated transcription factor (Homo sapiens), sequence (O75030 whole entry, looked up): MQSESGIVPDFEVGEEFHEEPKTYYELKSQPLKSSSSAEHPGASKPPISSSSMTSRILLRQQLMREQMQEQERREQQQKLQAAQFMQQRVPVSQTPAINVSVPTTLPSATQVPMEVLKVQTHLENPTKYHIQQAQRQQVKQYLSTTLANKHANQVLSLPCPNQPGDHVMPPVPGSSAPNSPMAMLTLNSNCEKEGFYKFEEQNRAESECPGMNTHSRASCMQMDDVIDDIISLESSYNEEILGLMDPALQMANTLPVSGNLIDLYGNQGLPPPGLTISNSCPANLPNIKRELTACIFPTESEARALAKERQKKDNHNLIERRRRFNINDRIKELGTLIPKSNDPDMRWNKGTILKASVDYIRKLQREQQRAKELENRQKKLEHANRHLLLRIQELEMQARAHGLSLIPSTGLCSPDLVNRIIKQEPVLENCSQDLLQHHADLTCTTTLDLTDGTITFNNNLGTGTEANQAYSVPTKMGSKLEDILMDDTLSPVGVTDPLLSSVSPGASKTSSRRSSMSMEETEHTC
What is called inhibition is the relative decrease from the control value, in per cent. `COc1ccc(CN2CCC(C(=O)N3CCN(Cc4ccccc4)CC3)CC2)cc1`: the inhibition was 13.8%. For `CN(CCc1ccccn1)Cc1cccnc1` the value was 8.93%; for `Nc1ccc(S(=O)(=O)O)c2cc(S(=O)(=O)O)cc(O)c12`, 42.7% (active). Next, `Cc1n[nH]c(=O)nc1N/N=C/c1cccs1`: 35.1% (active); `N#Cc1nc(COc2cccc(Cl)c2)oc1NCCCn1ccnc1`: 43.8% (active). Next, `NS(=O)(=O)c1cccc(NC(=O)COc2ncnc3sc(-c4ccccc4)cc23)c1`: 13.3%; `Cc1ccc(NC(=O)CNCCCSc2ccccc2)cc1C`: 14.7%; `CCN1CCN(CCOCCOc2ccc([N+](=O)[O-])cc2)CC1`: 3.04%. For the compound `CCN1CCN(CCCOc2ccc(C(C)=O)cc2OC)CC1`, the inhibition is 1.36%. Regarding `CCN(C(=O)Cc1nc(N)n[nH]1)C1(C(=O)Nc2ccc(C)cc2)CCCCC1`, the inhibition is 81.1% (active). As to `CCCCC(=O)NCc1ccc(F)cc1`, the inhibition was 17.4%.

With `COc1cccc(CN2CCC(C(=O)NCCc3ccccc3)CC2)c1`, the inhibition was 8.72%. For `CSc1ccc(CN2CCN(Cc3cccc(Oc4ccccc4)c3)CC2)cc1` the value was 6.75%. For `CC1(C)CC(=O)C2=C(C1)Nc1ccccc1N(C(=O)Cc1ccccc1)C2c1ccc(-c2ccc([N+](=O)[O-])cc2)o1` (configuration not stated) the value was 12.3%; for `Cc1nc2sc(C(c3ccccc3Cl)N3CCC4(CC3)OCCO4)c(O)n2n1` (configuration not stated), 13.8%; for `Clc1ccc(CN2CCN(CC3CC=CCC3)CC2)cc1` (configuration not stated), -2.27%.

Turning to `Cc1cc(NC(=O)/C=C/C(=O)N(CC(=O)NC2CCCC2)c2ccc(F)cc2)no1`, the inhibition was 10.1%. For `COc1ccc2c(c1)CC(c1nc(Nc3ccc4cnccc4c3)c3ccccc3n1)CO2` (configuration not stated) the value was 58.2% (active). Next, `COC(=O)CSc1nc(C2CC2)nc2ccccc12`: 5.56%; `COc1ccc(OC)c(CN2CCN(Cc3ccc(Cl)cc3)CC2)c1`: 7.55%; `CC(=O)c1cccc(N2C(=O)c3cccnc3C2=O)c1`: 0.46%. For `Fc1cccc(Cl)c1Cn1nnc(-c2ccncc2)n1` the value was 13.6%; for `CC(C)(C)n1nnnc1C(c1ccc2ncccc2c1)N1CCSCC1` (configuration not stated), 20.3%; for `O=C(O)C1C2C=CC(O2)C1C(=O)Nc1nccs1` (configuration not stated), -0.18%.

Take `COC(=O)c1sc(NC(=O)c2ccccc2C)c(C#N)c1C`: the inhibition is -8.1%.

For the compound `O=[N+]([O-])c1ccc(OCc2nnc(SCCN3CCOCC3)n2-c2ccccc2)cc1`, the inhibition was 2.94%. Next, `NC(=O)COC(=O)/C=C/c1ccc(I)o1`: 57.8% (active). For `Cc1cccc(CSc2n[nH]c(=O)[nH]c2=O)c1` the value was -2.69%; for `CSc1nnc(SCc2nc3sc(C(=O)O)c(C)c3c(=O)[nH]2)s1`, 14.3%.

With `COc1ccc(Br)cc1CN1CCN(C(=O)c2cccnc2)CC1`, the inhibition is 8.4%. For `Cc1cccnc1NC(=O)CSc1nnc(COc2ccc(C(C)C)cc2)n1C`, the inhibition was 5.99%.

Regarding `O=C(CCC(=O)OCc1ccc(Cl)cc1)Nc1ccc([N+](=O)[O-])cc1`, the inhibition is 13.1%.

Regarding `COc1ccccc1CN1CC(C)OC(C)C1` (configuration not stated), the inhibition was -2.69%. For `COc1cc(CN2CCN(Cc3cc(OC)c(OC)cc3OC)CC2)cc(OC)c1` the value was 7.67%. Next, `COc1ccc(CNCC2CN(CC(C)C)CCO2)cc1` (configuration not stated): 10%.

As to `CN1CCN(CCC(=O)N/N=C/c2ccsc2)CC1`, the inhibition was -0.75%. Next, `CS(=O)(=O)N1CCN(Cc2cccc(Cl)c2)CC1`: -2.19%; `C=CCNC(=O)c1sc(=S)n(CC)c1N`: 0.63%; `COc1cccc(CN2CCN(CCCc3ccccc3)CC2CCO)c1` (configuration not stated): -0.58%.

In the case of `Clc1cccc(CN2CCN(C3CCCC3)CC2)c1`, the inhibition is 12.9%. Next, `O=[N+]([O-])c1ccccc1CN1CCN(Cc2ccccc2C(F)(F)F)CC1`: 3.85%; `COc1cc2nc(-c3cccc(C(C)=O)c3)nc(N)c2cc1OC`: -8.94%. Next, `CCCS(=O)(=O)N1CCN(C(C)C)CC1`: 10.5%. As for `O=C(CNCc1cccnc1)Nc1ccc(C(=O)N2CCCCC2)cc1`, the inhibition was 7.91%.

On to `COc1cc(CN2CCN(Cc3ccccc3Br)CC2)cc(OC)c1`, for which the inhibition was 9.11%. Consider `O=S(=O)(c1ccc(F)cc1)N1CCN(Cc2ccccc2C(F)(F)F)CC1`, for which the inhibition is 3.94%. For `Cc1nc(NC(=O)c2cc(Br)ccc2Cl)sc1C` the value was 11%.

Turning to `Cc1ccc(NC(=O)COC(=O)CCC(=O)Nc2sc3c(c2C(N)=O)CCC3)cc1F`, the inhibition was 87.4% (active). For `COc1cc(CN2CCN(Cc3ccccc3Cl)CC2)cc(OC)c1OC` the value was 9.37%. For `O=C1c2ccccc2C(O)N1Cc1ccccc1Cl` (configuration not stated) the value was -9.08%; for `COc1cccc(OC)c1C(=O)N1CCN(Cc2ccccc2F)CC1`, 6.68%. With `CC(c1ccccn1)N(CCN(C)C)C(=S)Nc1ccccc1F` (configuration not stated), the inhibition was 19.9%. For `CN1CCN(CCOCCOc2ccccc2Cl)CC1` the value was 6.9%; for `C=CCn1c(SCC(=O)Nc2nc3ccccc3s2)nc(O)cc1=O`, -1.3%. For `CCOc1ccccc1N1CCN(Cc2cc(OC)c(O)c([N+](=O)[O-])c2)CC1` the value was 32.4% (active); for `CCN(CC)CCN1COc2c(cc(Cl)c3cccnc23)C1`, 107% (active); for `c1ccc(Oc2cccc(OCCCCn3cncn3)c2)cc1`, -15.6%. Next, `COc1ccc(NC(=O)c2cc3n(n2)C(C(F)(F)F)CC(c2ccc(OC)c(OC)c2)N3)cc1OC` (configuration not stated): -8.79%; `CCc1cccc(OCCOCCn2ccnc2)c1`: 0.99%. Turning to `O=C(Nc1ccc2c(c1)OCO2)C(c1ccccc1)N(Cc1ccccc1)Cc1ccccc1` (configuration not stated), the inhibition was -3.96%. Next, `COc1ccc(OCCn2ccnc2C)cc1`: -1.1%. Next, `O=C(Cc1cccs1)N/N=C\C=C\c1ccco1`: 79.7% (active). Next, `COc1cccc(OC)c1C(=O)N1CCN(Cc2cccnc2)CC1`: -5.41%.

On to `CCN1CCN(CCOCCOc2ccccc2OCc2ccccc2)CC1`, for which the inhibition was 2.12%.

`CCN(CC(=O)NCc1ccc(Cl)cc1)Cn1nnc2ccccc21`: the inhibition is 0.75%. For `c1cc2c(cc1CNc1nc(Nc3ccc(N4CCOCC4)cc3)c3ncn(C4CCCCC4)c3n1)OCO2` the value was 71.3% (active); for `Cc1ccc(OCCCCNCCN2CCOCC2)c(Br)c1`, 5.77%. `COc1ccc(OCCCC(=O)Oc2ccc(OC)cc2)cc1`: the inhibition was 4.29%.

`O=C(c1cccs1)N1CCC(N2CCN(Cc3ccccc3)CC2)CC1`: the inhibition was 1.58%. Next, `C/C(N)=C(/C#N)C(=O)COC(=O)c1c2c(nc3ccccc13)/C(=C/c1ccco1)CC2`: 90.7% (active).

Regarding `COc1cc(OC)c(OC)cc1CN1CCN(Cc2ccc(F)cc2)CC1`, the inhibition was -1.09%. Next, `COc1cccc(CN2CCN(C(=O)c3ccccc3F)CC2)c1`: -1.9%; `COc1cccc(-c2ncnn2-c2sc3c(c2C#N)CCCCC3)c1`: -10.4%; `c1ccc(-c2ccccc2OCCNCCN2CCOCC2)cc1`: 16.9%. For the compound `c1ccc(CCCCNc2nccc(Nc3ccncn3)n2)cc1`, the inhibition was -1.64%. As to `COc1ccc(CN2CCN(Cc3cccc(Br)c3)CC2)c(OC)c1`, the inhibition is 8.87%.

Consider `CCOc1ccc(CN2CCCN(C)CC2)cc1`, for which the inhibition is 5.9%.

For the compound `O=[N+]([O-])c1ccccc1CN1CCN(Cc2cccnc2)CC1`, the inhibition was 14.6%. For `CCN(CC)C(=O)C1CCCN(Cc2cccc(Cl)c2)C1` (configuration not stated) the value was -2.94%. Consider `CN(CCc1ccccn1)CC(=O)N1CCc2ccccc21`, for which the inhibition is 12.3%. Next, `Cc1ccc(C(C)C)c(OCC#CCN2CCNCC2)c1`: 7.61%; `COc1ccc(CN2CCN(Cc3cc(OC)ccc3OC)CC2)cc1`: -1.47%. Next, `Brc1cccc(CN2CCN(Cc3cccnc3)CC2)c1`: 5.44%. For `CCOc1ccc(OCCCCNCCO)cc1` the value was 10.6%; for `Cc1cc(NC(=O)CSc2ccc(-c3ccccn3)nn2)no1`, 49% (active); for `COc1ccc(CN2CCN(Cc3cc(OC)c(OC)c(OC)c3)CC2)cc1`, 1.87%. Turning to `COc1ccc(Br)cc1CN1CCN(CCOCCO)CC1`, the inhibition is -4.85%. For `CCCS(=O)(=O)N1CCN(Cc2ccc(OC)c(OCc3ccccc3)c2)CC1` the value was -0.41%; for `COc1cccc(CN2CCN(Cc3ccc(C(F)(F)F)cc3)CC2)c1OC`, 1.8%; for `CC(=O)c1ccc(NC(=O)C(C)NCc2ccc(C)cc2)cc1` (configuration not stated), 3.11%. For `CCN1CCN(CC(O)COc2cccc(C(=O)OC)c2)CC1` (configuration not stated), the inhibition is -4.86%. For `Cc1ccccc1NC(=O)NCCOc1cc(N2CCCC2)ncn1` the value was 6.75%; for `COc1ccc(CN2CCN(Cc3ccccc3C(F)(F)F)CC2)cc1OC`, 24.4%. Next, `CC1CCC2C(=O)N(c3ccc(I)cc3)C(=O)C2C1` (configuration not stated): -5.9%; `CCOc1ccc(CN2CCN(C(=O)c3cccc(Cl)c3)CC2)cc1`: -0.91%; `c1ccc(-n2cc(CN3CCOCC3)c(-c3ccc4c(c3)OCCO4)n2)cc1`: 13.2%.

`COc1ccc(OC)c(CN2CCN(Cc3ccccc3OC)CC2)c1`: the inhibition was 10.6%.
